Assay outcomes (PubChem)
pPAFAH FP inh: pPAFAH (human) enzyme inhibition. Q13093. recombinant pPAFAH, FP-rhodamine probe fluorescence polarization. inhibition, % at 3.39 µM. actives 1.5% (n = 330,000);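 active means inhibition above the mean inhibition across the screen plus 3 SD, cut at about 25% in these data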;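 further: inhibitors block binding of the rhodamine activity-based probe so polarization drops; 0% = enzyme with DMSO and 100% = wells lacking pPAFAH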
PAFAH2 FP inh: PAFAH2 (human) inhibition. Q99487. recombinant PAFAH2, FP-rhodamine activity probe, fluorescence polarization. inhibition, % at 3.39 µM. actives 0.99% (n = 340,000);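 active means inhibition above the mean over all tested compounds plus 3 SD, cut at about 30% in these data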;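 further: inhibitors block probe labeling of enzyme so polarization drops; 0% = enzyme with DMSO and 100% = wells lacking PAFAH2 protein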
PAFAH1B2 inh: inhibitors of human PAFAH1B2; P68402; recombinant PAFAH1B2, FP-rhodamine activity probe, fluorescence polarization; inhibition, % at 3.39 µM; actives 1.2% (n = 340,000);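 active means inhibition above the mean of all tested compounds plus 3 SD, cut at about 24% in these data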;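 further: 0% = enzyme with DMSO and 100% = wells lacking PAFAH1B2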
PP1 counter: PP1-alpha (human) inhibition in PP5 counter-screen. purified PP1alpha, OMFP fluorescence. inhibition, % at 6.7 µM. actives 0.9% (n = 320,000). AID 2235;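 active means inhibition above the mean inhibition of all tested compounds plus 3 SD, computed separately for each screening campaign, cut at about 15% in these data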
PP5 inh: inhibitors of human protein phosphatase 5 (PP5) | actives 0.18% (n = 320,000) | inhibition, % at 6.7 µM | purified PP5c, OMFP substrate fluorescence | P53041;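 active means inhibition above the campaign's mean inhibition across all tested compounds plus 3 SD, cut at about 9.5% in these data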;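 further: 0% = DMSO only and 100% = 100 µM cantharidin control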
Target sequence (P53041 whole entry, looked up): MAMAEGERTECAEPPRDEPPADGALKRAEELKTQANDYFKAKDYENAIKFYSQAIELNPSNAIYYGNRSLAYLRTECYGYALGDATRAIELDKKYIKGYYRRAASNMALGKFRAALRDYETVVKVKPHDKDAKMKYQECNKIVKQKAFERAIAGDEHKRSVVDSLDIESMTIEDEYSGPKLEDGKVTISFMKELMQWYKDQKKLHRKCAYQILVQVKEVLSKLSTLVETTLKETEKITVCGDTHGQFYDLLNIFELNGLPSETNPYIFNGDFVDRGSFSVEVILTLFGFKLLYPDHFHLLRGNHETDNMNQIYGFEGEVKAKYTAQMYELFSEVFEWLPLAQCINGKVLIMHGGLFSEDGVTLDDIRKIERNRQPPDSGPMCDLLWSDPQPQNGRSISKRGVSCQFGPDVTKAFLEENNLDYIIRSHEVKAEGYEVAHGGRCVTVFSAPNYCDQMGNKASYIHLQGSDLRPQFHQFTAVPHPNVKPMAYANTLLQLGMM
PAFAH1B3 FP inh: inhibitors of human PAFAH1B3; recombinant PAFAH1B3, FP-rhodamine probe, fluorescence polarization; Q15102; inhibition, % at 3.39 µM; actives 0.28% (n = 340,000); AID 492972;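 active means inhibition above the screen-wide average of all tested compounds plus 3 SD, cut at about 25% in these data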;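 further: 0% = enzyme with DMSO only and 100% = wells lacking PAFAH1B3 protein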
PAFAH2 confirm: PAFAH2 (human) inhibition, confirmed. shares compounds with PAFAH2 FP inh. AID 493030. recombinant PAFAH2, FP-rhodamine activity probe, fluorescence polarization. actives 65% (n = 2,300). inhibition, % at 3.39 µM;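 active means mean inhibition over three repeats above a set limit taken from the earlier primary screen, cut at about 30% in these data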;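 further: inhibitor blocks binding of rhodamine activity probe so polarization falls; 0% = enzyme with DMSO and 100% = wells lacking PAFAH2 protein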
* marks the source's active call; other numbers are inactive results; . = no result given. Compounds with a hit are over-represented: about 3.4% of the library has one in this group of screens.

SMILES	pPAFAH FP inh	PAFAH2 FP inh	PAFAH1B2 inh	PP1 counter	PP5 inh	PAFAH1B3 FP inh	PAFAH2 confirm
O=C(COC(=O)C1CC1)Nc1ccc(OC(F)F)cc1	13	55*	1	-5	0	9	46*
O=C(COC(=O)c1ccc(Cl)c(S(=O)(=O)N2CCCCCC2)c1)Nc1ccccc1	17	44*	-10	3	3	-21	31*
Cc1cccc(NC(=O)COC(=O)c2ccc3c(c2)OCO3)c1C	2	40*	2	0	-2	10	42*
O=C(Nc1ccc(F)cc1F)c1ccc2c(c1)OCCO2	6	-5	0	0	1	2	.
CCC(C)c1ccccc1NC(=O)COC(=O)C1=COCCO1 (stereo not drawn)	9	62*	5	1	1	11	48*
O=C(/C=C/c1ccc(OC(F)F)cc1)OCC(=O)N1CCc2ccccc21	1	5	1	-4	-1	4	.
CCOc1ccccc1C1CC(=O)Nc2c1c(=O)n(C)c(=O)n2C (stereo not drawn)	-1	2	2	0	3	7	.
CCN(CC)S(=O)(=O)c1cc(C(=O)OCC(=O)NC(=O)c2cccn2C)ccc1C	18	62*	6	4	-1	-4	50*
C#CCOCCOCCOCCNc1nc(N2CCN(C(=O)[C@H](CCCCN)n3cc(CC(C)O)nn3)CC2)nc(N2CCN(C(=O)[C@H](Cc3ccc(O)cc3)n3cc(CCO)nn3)CC2)n1 (stereo partly drawn)	.	2	3	.	.	4	.
O=C(CCCN1C(=O)NC2(CCCC2)C1=O)Nc1ccc(F)cc1	0	-5	2	-1	0	0	.
CN1CCN(CC(=O)N2c3ccccc3C(C)(c3ccccc3)CC2(C)C)CC1 (stereo not drawn)	3	-1	-2	-4	3	-2	.
COC(=O)c1cc(NS(=O)(=O)c2cccs2)cc(NS(=O)(=O)c2cccs2)c1	.	32*	3	.	.	7	13
Cc1ccc(SCC(=O)N2CCc3ccccc32)cc1	2	-7	6	-5	2	2	.
COc1cc(C(=O)OCC(=O)NCCC2=CCCCC2)ccc1OCC(C)C	7	41*	4	-4	0	-2	43*
O=S(=O)(c1ccc2c(c1)CCCN2)N1CCCC2CCCCC21 (stereo not drawn)	5	31*	24	1	2	24	2
CC(=O)c1c(C)[nH]c(C(=O)OCC(=O)Nc2cccc(S(=O)(=O)N(C)C)c2)c1C	-5	31*	11	-5	-1	9	31*
Cc1ccccc1/C=C1\SC(=S)N(/N=C/c2cc([N+](=O)[O-])ccc2O)C1=O	8	32*	13	2	2	5	16
COc1ccc(C(=O)OCC(=O)Nc2c(C)cccc2C)cc1	8	67*	0	0	0	2	60*
CCc1noc(C)c1C(=O)N(CCCOC)c1c(N)n(Cc2ccccc2)c(=O)[nH]c1=O	-2	-2	2	-6	-1	5	.
COc1ccccc1CC(=O)Nc1ccc([N+](=O)[O-])cc1O	-3	34*	11	-3	4	5	15
Cc1snc(SCC(=O)c2ccc(Cl)cc2)c1C#N	-4	0	5	-5	2	2	.
CC(C)NC(=O)COC(=O)/C=C/c1ccc(F)cc1	1	36*	-3	3	-2	5	22
COc1ccc(/C=C2\SC(=O)N(CCC(=O)N3CCCCC3CCO)C2=O)cc1 (stereo not drawn)	3	7	2	2	-2	1	.
CC1CCCN(C(=O)COC(=O)c2ccc3[nH]c4c(c3c2)CCCC4)C1 (stereo not drawn)	9	41*	5	-2	1	-2	26
O=C(NCCc1ccccc1)C1CCCN(S(=O)(=O)c2cnc[nH]2)C1 (stereo not drawn)	0	-1	6	-8	0	6	.
SMILES	pPAFAH FP inh	PAFAH2 FP inh	PAFAH1B2 inh	PP1 counter	PP5 inh	PAFAH1B3 FP inh	PAFAH2 confirm
CCN1C(=O)N(CC)C(O)(c2ccccc2)C1(O)c1ccccc1 (stereo not drawn)	0	-2	7	-1	4	1	.
O=C(CSc1nc2ccccc2n1CCc1ccccc1)N1CCOCC1	-2	1	-1	-1	-1	-3	.
COc1ccccc1/C=C/C(=O)OCC(=O)NC(=O)NC1CCCC1	-2	58*	5	.	.	-6	44*
CCN(CC)S(=O)(=O)c1cccc(NC(=O)COC(=O)C2=COCCO2)c1	6	30*	9	-3	-1	15	11
CCc1cc(C(=O)NC2CCCN(Cc3ccccc3F)C2)n(C)n1 (stereo not drawn)	0	-3	1	-2	0	3	.
N/C(=N\OC(=O)c1ccc(Cl)cc1Cl)c1ccccc1	-7	-5	12	1	0	3	.
